Laboratory results reported in ChEMBL document CHEMBL3988442, “University of Dundee, Small-Polar-MMV Screening Library” (2021).
For some of these results: Entries with a potency or affinity are not part of this list.

Experiments:
Set-up in all cases: scale not given: direction of the effect not stated beside the values
[1] = target: Protein translocase subunit SecA (Escherichia coli (strain K12)) (UniProt P10408); assay: Assay to Identify E. coli SecA ATPase Inhibitors; type: functional; conditions: 30 µM
Chain of Protein translocase subunit SecA (Escherichia coli (strain K12)) (P10408 whole entry): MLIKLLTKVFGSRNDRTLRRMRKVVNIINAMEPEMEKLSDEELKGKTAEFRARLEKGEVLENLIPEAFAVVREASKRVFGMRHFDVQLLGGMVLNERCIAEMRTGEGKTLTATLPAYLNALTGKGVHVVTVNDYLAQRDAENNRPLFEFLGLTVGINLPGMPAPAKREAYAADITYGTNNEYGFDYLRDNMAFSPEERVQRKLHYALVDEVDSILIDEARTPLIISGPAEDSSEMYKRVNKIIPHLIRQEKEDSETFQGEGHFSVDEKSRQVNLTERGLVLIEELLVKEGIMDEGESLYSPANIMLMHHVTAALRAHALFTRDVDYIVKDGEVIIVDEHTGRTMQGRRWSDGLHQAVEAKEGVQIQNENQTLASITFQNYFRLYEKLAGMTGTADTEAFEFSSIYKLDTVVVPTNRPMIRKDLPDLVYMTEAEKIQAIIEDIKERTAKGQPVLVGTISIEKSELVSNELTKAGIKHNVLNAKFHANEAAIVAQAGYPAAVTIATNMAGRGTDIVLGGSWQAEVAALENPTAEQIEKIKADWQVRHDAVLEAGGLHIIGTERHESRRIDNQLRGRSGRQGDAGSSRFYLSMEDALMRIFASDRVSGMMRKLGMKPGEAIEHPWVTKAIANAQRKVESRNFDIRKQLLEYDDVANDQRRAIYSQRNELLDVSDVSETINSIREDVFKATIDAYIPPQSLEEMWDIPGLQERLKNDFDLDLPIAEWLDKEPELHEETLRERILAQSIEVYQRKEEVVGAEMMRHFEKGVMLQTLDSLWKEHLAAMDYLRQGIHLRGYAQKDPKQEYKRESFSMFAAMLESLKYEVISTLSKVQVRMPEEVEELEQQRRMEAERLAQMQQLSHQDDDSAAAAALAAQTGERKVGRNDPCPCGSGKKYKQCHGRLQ

[2] = target: T1, Ubiquitin-activating enzyme e1, putative (Leishmania donovani (strain BPK282A1)) (UniProt E9BSI1); assay: Leishmania donovani Ubiquitin Activating Enzyme (LdE1); type: functional; conditions: 30 µM
T1 sequence (whole entry): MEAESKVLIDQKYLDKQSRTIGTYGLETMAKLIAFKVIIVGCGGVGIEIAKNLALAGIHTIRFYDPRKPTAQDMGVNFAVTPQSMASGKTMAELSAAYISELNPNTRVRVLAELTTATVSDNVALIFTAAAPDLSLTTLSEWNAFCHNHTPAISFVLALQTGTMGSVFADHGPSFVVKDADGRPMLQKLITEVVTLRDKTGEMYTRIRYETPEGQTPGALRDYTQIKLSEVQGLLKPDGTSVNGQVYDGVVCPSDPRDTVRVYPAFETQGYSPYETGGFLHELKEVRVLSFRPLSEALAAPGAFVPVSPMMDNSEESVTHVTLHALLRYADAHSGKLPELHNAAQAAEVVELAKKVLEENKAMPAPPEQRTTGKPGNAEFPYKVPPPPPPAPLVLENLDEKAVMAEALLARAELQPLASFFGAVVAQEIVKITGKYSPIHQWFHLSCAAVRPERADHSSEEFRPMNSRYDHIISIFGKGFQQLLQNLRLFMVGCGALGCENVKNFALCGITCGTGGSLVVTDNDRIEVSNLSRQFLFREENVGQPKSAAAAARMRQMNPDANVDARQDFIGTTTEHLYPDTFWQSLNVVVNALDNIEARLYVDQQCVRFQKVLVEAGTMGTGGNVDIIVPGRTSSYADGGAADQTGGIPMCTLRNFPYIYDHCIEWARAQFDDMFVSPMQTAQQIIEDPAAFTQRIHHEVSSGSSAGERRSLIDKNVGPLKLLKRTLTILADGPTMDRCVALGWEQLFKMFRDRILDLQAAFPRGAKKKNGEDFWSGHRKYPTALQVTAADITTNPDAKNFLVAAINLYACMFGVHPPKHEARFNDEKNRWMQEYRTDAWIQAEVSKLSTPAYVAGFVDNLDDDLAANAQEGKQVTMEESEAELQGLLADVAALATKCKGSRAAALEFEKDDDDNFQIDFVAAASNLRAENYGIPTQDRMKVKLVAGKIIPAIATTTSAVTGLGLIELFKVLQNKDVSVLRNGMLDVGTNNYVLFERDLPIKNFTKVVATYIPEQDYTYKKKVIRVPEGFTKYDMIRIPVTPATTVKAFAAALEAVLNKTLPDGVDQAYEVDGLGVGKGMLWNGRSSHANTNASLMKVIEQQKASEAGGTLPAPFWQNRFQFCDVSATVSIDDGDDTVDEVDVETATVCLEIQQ

[3] = target: AMP-activated protein kinase, AMPK (Homo sapiens) (UniProt P54646+O43741+P54619+Q9UGJ0+Q9Y478+Q13131+Q9UGI9); assay: AMP-dependent Kinase enzyme assay. An in vitro enzyme assay that detects ADP turnover that is directly proportional to AMPK activity. This uses naive AMPK that is activated during the assay with MK-8722; type: functional; conditions: 30 µM
[4] = target: Sialic acid-binding Ig-like lectin 9 (Homo sapiens) (UniProt Q9Y336); assay: Hs-Siglec9 ALPHAscreen SOP 20170721; conditions: 10 µM
Chain of Sialic acid-binding Ig-like lectin 9 (Homo sapiens) (Q9Y336 whole entry): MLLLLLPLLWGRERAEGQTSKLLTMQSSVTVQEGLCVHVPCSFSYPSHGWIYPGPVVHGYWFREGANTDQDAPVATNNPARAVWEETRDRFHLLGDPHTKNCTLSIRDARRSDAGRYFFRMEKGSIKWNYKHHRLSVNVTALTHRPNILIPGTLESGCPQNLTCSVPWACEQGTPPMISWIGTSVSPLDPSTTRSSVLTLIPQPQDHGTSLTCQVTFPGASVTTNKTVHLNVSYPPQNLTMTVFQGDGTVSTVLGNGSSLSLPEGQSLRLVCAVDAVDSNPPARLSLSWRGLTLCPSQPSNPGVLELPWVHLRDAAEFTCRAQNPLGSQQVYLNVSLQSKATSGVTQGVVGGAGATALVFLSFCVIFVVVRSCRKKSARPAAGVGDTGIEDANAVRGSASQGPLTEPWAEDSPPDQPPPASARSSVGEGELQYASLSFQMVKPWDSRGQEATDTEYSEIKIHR

[5] = test system: Trypanosoma cruzi; assay: Trypanosoma cruzi phosphomannomutase and mannose-1-phosphate guanylyltransferase assay; type: functional; conditions: 10 µM
[6] = target: T2, Arginase-2, mitochondrial (Homo sapiens) (UniProt P78540); assay: in vitro enzyme assay to detect the production of urea directly proportional to the activity of Arginase II; type: functional; conditions: 33.3 µM; note: in the data most compounds retested in dose-response had high values
T2 sequence (whole entry): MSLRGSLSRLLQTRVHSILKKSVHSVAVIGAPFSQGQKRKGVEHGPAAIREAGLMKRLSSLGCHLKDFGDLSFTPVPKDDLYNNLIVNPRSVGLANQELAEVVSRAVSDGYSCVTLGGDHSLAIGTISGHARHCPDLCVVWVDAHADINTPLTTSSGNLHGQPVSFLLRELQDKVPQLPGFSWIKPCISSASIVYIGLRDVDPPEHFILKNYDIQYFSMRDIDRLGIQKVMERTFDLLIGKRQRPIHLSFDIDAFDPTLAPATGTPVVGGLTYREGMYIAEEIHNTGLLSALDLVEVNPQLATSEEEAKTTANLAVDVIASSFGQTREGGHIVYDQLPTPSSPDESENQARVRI

[7] = target: T3, Proteasome subunit beta (Trypanosoma cruzi) (UniProt O96673); assay: Trypanosoma cruzi proteasome chymotrypsin-like activity (TcProtChymo) assay.; note: in the data most compounds retested in dose-response had high values; type: functional; conditions: 9.37 µM
T3 sequence (whole entry): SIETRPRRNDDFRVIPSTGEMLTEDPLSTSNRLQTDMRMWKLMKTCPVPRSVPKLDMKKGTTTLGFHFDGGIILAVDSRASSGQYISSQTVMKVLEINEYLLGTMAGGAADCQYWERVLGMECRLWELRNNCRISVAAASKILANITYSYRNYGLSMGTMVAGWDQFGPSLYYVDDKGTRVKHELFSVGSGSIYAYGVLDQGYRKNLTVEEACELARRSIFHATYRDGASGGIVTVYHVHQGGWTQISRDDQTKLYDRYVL

[8] = species: Homo sapiens; assay: To identify inhibition of the IFN signalling (Jak-Stat) pathway via expression of an eGFP reporter gene under the control of an IFN-stimulated response element (ISRE) containing MxA promoter.; type: functional; conditions: 30 µM
[9] = target: T4, Tyrosyl-tRNA synthetase, putative (Trypanosoma cruzi (strain CL Brener)) (UniProt Q4DSP6); assay: Trypanosoma cruzi tyrosyl tRNA synthetase (TcYRS) _High Tyrosine SOP; type: functional; conditions: 30 µM; note: in the data most compounds retested in dose-response had high values
T4 sequence (whole entry): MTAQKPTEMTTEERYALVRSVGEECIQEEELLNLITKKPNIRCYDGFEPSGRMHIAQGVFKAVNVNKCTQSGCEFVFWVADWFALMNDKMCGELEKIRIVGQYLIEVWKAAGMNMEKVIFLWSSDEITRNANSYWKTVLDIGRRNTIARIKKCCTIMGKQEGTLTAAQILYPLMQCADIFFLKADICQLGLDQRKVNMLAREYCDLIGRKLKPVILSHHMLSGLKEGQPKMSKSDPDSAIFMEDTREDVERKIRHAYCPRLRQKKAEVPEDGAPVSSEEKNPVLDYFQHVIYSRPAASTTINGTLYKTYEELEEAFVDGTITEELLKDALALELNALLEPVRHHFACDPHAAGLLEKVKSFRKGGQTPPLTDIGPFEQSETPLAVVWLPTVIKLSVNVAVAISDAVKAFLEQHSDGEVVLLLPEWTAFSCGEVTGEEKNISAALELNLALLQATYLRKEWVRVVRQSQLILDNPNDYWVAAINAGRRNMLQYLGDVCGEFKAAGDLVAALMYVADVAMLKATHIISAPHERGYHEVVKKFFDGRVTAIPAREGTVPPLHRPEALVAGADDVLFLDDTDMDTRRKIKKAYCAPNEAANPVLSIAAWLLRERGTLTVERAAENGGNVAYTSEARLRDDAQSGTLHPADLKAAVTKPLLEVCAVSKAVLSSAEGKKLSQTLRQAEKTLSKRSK

[10] = target: T4, Tyrosyl-tRNA synthetase, putative (Trypanosoma cruzi (strain CL Brener)); assay: Trypanosoma cruzi tyrosyl tRNA synthetase (TcYRS) SOP; type: functional; conditions: 30 µM
[11] = target: Chromo domain-containing protein 1 (Saccharomyces cerevisiae (strain ATCC 204508 / S288c) (Baker's yeast)) (UniProt P32657); assay: ScCHD-1 Enzyme Inhibition Assay; type: functional; conditions: 30 µM; note: in the data most compounds retested in dose-response had high values
Chain of Chromo domain-containing protein 1 (Saccharomyces cerevisiae (strain ATCC 204508 / S288c) (Baker's yeast)) (P32657 whole entry, the tested form may be a part): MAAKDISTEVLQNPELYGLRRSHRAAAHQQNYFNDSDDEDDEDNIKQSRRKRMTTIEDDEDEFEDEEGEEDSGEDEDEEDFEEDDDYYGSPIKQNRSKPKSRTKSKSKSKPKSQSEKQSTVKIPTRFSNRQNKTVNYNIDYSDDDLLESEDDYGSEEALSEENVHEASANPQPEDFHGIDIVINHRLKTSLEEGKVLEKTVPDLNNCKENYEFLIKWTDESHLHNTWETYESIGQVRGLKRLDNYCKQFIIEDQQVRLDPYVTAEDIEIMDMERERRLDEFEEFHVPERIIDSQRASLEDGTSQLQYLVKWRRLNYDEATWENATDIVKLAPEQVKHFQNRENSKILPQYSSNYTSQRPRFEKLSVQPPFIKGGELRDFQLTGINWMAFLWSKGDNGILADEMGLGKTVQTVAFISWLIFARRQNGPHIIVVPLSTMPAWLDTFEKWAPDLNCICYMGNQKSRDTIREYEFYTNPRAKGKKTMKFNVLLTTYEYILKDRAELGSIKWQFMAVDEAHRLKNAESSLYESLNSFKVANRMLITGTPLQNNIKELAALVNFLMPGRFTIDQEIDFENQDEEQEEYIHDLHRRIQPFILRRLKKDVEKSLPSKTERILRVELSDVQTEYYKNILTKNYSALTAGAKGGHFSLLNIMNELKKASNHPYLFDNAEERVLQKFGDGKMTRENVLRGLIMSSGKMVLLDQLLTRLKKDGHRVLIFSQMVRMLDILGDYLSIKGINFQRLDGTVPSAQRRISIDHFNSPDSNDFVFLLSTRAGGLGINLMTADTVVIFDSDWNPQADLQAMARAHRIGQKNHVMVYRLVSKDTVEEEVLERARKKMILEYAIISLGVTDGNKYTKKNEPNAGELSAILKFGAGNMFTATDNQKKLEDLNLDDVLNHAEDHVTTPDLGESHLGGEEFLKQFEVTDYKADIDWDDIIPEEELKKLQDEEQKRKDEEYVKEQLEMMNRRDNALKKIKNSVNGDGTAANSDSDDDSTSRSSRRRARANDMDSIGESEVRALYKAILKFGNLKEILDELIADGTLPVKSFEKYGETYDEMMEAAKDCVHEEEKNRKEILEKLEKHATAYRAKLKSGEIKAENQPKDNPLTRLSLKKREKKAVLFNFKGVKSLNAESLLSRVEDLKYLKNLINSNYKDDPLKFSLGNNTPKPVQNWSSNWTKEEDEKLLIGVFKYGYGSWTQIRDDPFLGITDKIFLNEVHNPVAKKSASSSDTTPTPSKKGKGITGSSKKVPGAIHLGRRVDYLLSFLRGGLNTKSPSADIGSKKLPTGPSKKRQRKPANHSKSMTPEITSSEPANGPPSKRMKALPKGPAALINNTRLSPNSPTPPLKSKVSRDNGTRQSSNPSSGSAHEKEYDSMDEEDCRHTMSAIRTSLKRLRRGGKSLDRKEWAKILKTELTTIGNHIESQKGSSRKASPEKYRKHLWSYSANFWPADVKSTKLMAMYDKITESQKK

Row | Compound | Percent Effect [1] | Percent Effect [2] | Percent Effect [3] | Percent Effect [4] | Percent Effect [5] | Percent Effect [6] | Percent Effect [7] | Percent Effect [8] | Percent Effect [9] | Percent Effect [10] | Percent Effect [11]
1 | O=C(Nc1nc2c(s1)CCC2)c1cccnc1N1CCOCC1 | -0.311% | -2.63% | 9.51% | -0.88% | -4.19% | 11.8% | 4.7% | 2.75% | 0% | -2.6% | 1.45%
2 | CCOc1nc2cccnc2n(CC(=O)NCCOC)c1=O | -0.937% | 23.4% | 3.02% | -0.135% | 3.85% | -1.94% | 10.4% | 3.76% | 3.17% | 11.5% | -9.72%
3 | COc1ccccc1C(=O)N1Cc2cc(C)ccc2OCC1CN(C)C (stereo not given) | -0.165% | 6.76% | 11.3% | -7.4% | -7.91% | -1.62% | 14.5% | 14.6% | 2.15% | 3.9% | -11.2%
4 | COc1ccc(CN(C)C(=O)CCC(=O)c2cccs2)c(OC)c1OC | -2.26% | -2.74% | -1.79% | 9.32% | 2.78% | -6.39% | 10.7% | 18.4% | 9.38% | 21% | 2.3%
5 | Cc1noc(C)c1CN1CC[C@H]2OCC[C@@H](C(=O)NCC3CC3)[C@@H]2C1 | -4.39% | 2.67% | 1.83% | 6.75% | -1.54% | -25.3% | 8.21% | -17.4% | 0% | 12.5% | -5.06%
6 | CC(CCN1CCn2nc(CNC(=O)N(C)C)cc2C1)c1ccccc1 (stereo not given) | -0.0552% | 5.41% | -1.77% | 16.6% | 4.25% | 8.1% | 6.9% | 16.3% | 6.88% | 19.5% | -3.46%
7 | CC(c1nc(C2CC2)no1)N1CCN(CCOCC(F)(F)F)CC1 (stereo not given) | -1.74% | -2.7% | -7.35% | 10.2% | 1.95% | -0.185% | 1.08% | 21% | 2.97% | 11% | 1.39%
8 | O=C(C1=CCCC1)N1C[C@H](Oc2cccnc2)[C@H]2OCCC[C@H]21 | 1.45% | 5.41% | 3.36% | -3.91% | -0.977% | -2.08% | 3.47% | 7.05% | 92.1% | 3.66% | -17.8%
9 | O=C(N[C@@H]1CCNC[C@H]1O)c1ccc(F)c(Cl)c1 | -3.79% | 5.41% | 0.871% | 3.76% | -3.09% | -1.43% | 1.21% | -2.61% | 3.7% | 9.76% | -2.77%
10 | CS(=O)(=O)NC[C@]12COC[C@H]1CN(CC1CCCC1)C2 | -4.19% | 5.41% | 8.19% | -4.23% | -4.79% | 1.59% | 20.1% | 0.262% | 2.16% | 7.69% | 0.895%
11 | CN(C)C(=O)CC1CC2(CCNCC2)c2cc(F)ccc21 (stereo not given) | -1.58% | -5.41% | 8.49% | -3.96% | -6.35% | -2.23% | 21% | -0.894% | -2.16% | 0% | 1.02%
12 | COc1cc(CNC(=O)CNc2cc(Cl)ccc2OC)ccn1 | -4.04% | 0% | -0.0708% | 2.86% | -2.55% | 0.802% | 3.6% | 9.38% | -4.43% | 3.7% | 0.373%
13 | O=S(=O)(Cc1ccccc1)NCC1CCN(c2cnccn2)CC1 | -2.03% | 10.4% | 5.37% | -3.08% | -6.02% | -3.23% | 10.4% | 9.96% | 3.17% | 6.41% | -7.97%
14 | CCN(C(c1cccnc1)c1ccc2c(c1)CCO2)S(C)(=O)=O (stereo not given) | -3.35% | 5.48% | -1.35% | 6.82% | 6.75% | -6.79% | 3.17% | 4.95% | 1.04% | 8.64% | -2.4%
15 | O=C([C@H]1CCCO1)N1CCc2ncnc(NC3CC3)c2CC1 | 1.86% | 0% | -0.252% | -2.06% | -5.47% | 5% | 12.4% | 3.34% | 9.9% | 13.4% | -4.91%
16 | CC1CN(C(=O)CN(Cc2ccco2)C2CC2)CCO1 (stereo not given) | -2.04% | 0% | 2.98% | -1.26% | -3.62% | 4.84% | 0.242% | 22.1% | 1.91% | 2.35% | -8.2%
17 | CCOc1ccc(N2CCCN=C2NC(=O)c2cccc(Cl)c2)cc1 | -0.891% | 5.2% | 1.42% | 2.2% | -4.62% | -13.8% | 14.6% | 1.55% | 3.23% | 13.6% | 0.903%
18 | O=C(CSc1nc2c(cnn2CCO)c(=O)[nH]1)N1CCCCCC1 | 1.99% | 8.22% | -8.26% | 4.22% | -3.33% | 3.18% | 11.4% | 14.3% | 4.3% | 10% | -2.48%
19 | O=C(Cc1ccccc1F)N1CCN(C(=O)c2ccoc2)CC1 | -1.97% | 7.89% | 7.43% | -1.79% | -2.04% | -23.7% | 22.5% | -4.65% | 9.57% | 18.2% | -2.49%
20 | Cc1ccc(F)c(OC2(C(=O)O)CCN(C(=O)N3CCCC3)CC2)c1 | 0.204% | -6.94% | 5.17% | -4.4% | -1.65% | 1.32% | 2.81% | -7.85% | 2.1% | 0% | 2.52%
